Screens: PubChem, National Center for Advancing Translational Sciences (NCATS)
Pol kappa inh: DNA polymerase kappa (human) inhibition; Q9UBT6; purified Pol kappa, fluorescent DNA synthesis assay, 10 min; Potency, µM (series often up to 107 µM), for inactives: at the top dose activity, negative = inhibition, hits mostly inhibitors; 400,000 compounds, 0.53% hits; AID 588579; also: potency is read from the fitted curve at half-maximal effect; % is scaled to controls: 0 for no effect and ±100 for the full control effect
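Activity was followed as the change in fluorescence between reads at 0 and 10 min after starting the reaction with 50 nM substrate. Beforehand, 10 nM polymerase had been preincubated with compound for 15 min at room temperature.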
PI5P4K alpha inh: inhibitors of human PI5P4K alpha; 330,000 compounds, 1.2% hits; P48426; PI5P4Kalpha enzyme, ADP-Glo luminescence, 60 min; stronger effect = lower value; max response, %; active = max response of -50% or lower; inconclusive = between -30% and -50%; inactive = -30% or higher; also: value at the top dose of about 77 µM; % is scaled to controls: 0 for no effect and ±100 for the full control effect
Target sequence (P48426 whole entry, looked up): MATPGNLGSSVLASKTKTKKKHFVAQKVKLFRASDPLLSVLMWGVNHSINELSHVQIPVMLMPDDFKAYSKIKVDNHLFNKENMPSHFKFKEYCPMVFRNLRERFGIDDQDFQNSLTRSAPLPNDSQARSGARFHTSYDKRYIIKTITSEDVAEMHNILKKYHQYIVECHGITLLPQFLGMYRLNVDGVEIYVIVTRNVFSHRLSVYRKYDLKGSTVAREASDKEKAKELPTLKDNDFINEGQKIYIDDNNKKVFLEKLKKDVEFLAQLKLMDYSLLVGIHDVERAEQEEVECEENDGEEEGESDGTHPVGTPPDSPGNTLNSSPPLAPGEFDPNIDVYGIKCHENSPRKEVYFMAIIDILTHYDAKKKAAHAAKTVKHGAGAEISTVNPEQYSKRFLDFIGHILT
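ADP-Glo luminescence end-point after a 60 min room-temperature kinase reaction. PI5P4Kalpha and substrate in HEPES pH 7.4 buffer with EGTA, 0.1% CHAPS and 5% DMSO; ATP at 5 microM final.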
Pol iota inh: blocks human DNA polymerase iota activity; Q9UNA4; Pol iota fluorescent replication assay, 10 min; Potency, µM (doses to about 115 µM), without a hit: at the top dose activity, negative = inhibition, actives largely listed as inhibitors; 390,000 compounds, 1% hits; AID 588590; also: potency is read from the fitted curve at half-maximal effect
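Pol iota at 10 nM preincubated 15 min with compounds at room temperature; reaction started with fluorescent substrate, 50 nM final. Fluorescence read kinetically at 0 and 10 min; buffer-only wells as negative control.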
POLH inh: inhibitors of human DNA polymerase eta; Potency, µM (highest dose often 114 µM), for the others: top-dose activity change, negative = inhibition, most hits filed as inhibitors; recombinant Pol eta, fluorescent DNA replication assay; 390,000 compounds, 1.2% hits; also: potency is read from the fitted curve at half-maximal effect; % is scaled to controls: 0 for no effect and ±100 for the full control effect
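Pol eta at 10 nM preincubated with compounds 15 min at room temperature; reaction started with fluorescent substrate (50 nM final) and read kinetically at 0 and 10 min.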
PI4K2A inh: PI4K2A (human) kinase inhibition | Q9BTU6 | purified PI4K2A, ADP-Glo luminescence, 1 h; stronger effect = lower value | activity change, negative = inhibition, % at 76.9 µM | 420,000 compounds, 0.13% hits; in the data active = activity change below about -50%; inconclusive = mostly about -30% to -49%;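 also: -100% = wells without enzyme as full effect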
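PI4K2A activity was measured by ADP-Glo luminescence: enzyme (4 ug/mL stock) and phosphatidylinositol (1.2 mM stock) in Tris pH 7.5/MgCl2/EGTA/Triton X-100 buffer were reacted with ATP (300 microM stock) for one hour at ambient temperature.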
POLB inh: blocks human DNA polymerase beta activity | Pol beta primer extension/strand displacement, fluorescence kinetic | P06746 | AID 485314 | 340,000 compounds, 1.3% hits | Potency, µM (top dose mostly 114 µM), for inactives: top-dose activity change, negative = inhibition, most hits filed as inhibitors; also: potency is read from the fitted curve at half-maximal effect; % is scaled to controls: 0 for no effect and ±100 for the full control effect
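Values derive from four-parameter Hill fits of normalized kinetic data: reads at 0 and 10 min following addition of 50 nM substrate to 10 nM Pol beta preincubated 15 min with compound.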
* hit, by the source's call; ? = inconclusive; nt = not tested or not shown; [ ] = remark or other dose. Compounds with a hit are over-represented: about 2.8% of the library has one in this group of screens. Unless noted, calls follow the shape of the dose curve; as a rule, active = well fitted inhibition curve with a large enough effect; inconclusive = small, poorly fitted or top-dose-only effect, or another doubt; inactive = no such curve, though single readings can be large or run the other way.

SMILES	Pol kappa inh	PI5P4K alpha inh	Pol iota inh	POLH inh	PI4K2A inh	POLB inh
Cc1nnc(N/N=C/c2ccc(-c3ccccc3F)o2)n1N	-20%	5	3.5µM*	8%	-14	?
Cc1ccc(S(=O)(=O)CCC(=O)OCC(=O)NCc2ccc(F)cc2)cc1	nt	-3	nt	-1%	5	nt
O=C(CN1C(=O)NC2(CCOc3ccccc32)C1=O)c1ccc(Cl)s1 (stereo not drawn)	-3%	-4	15%	-15%	-3	nt
COCCCNC(=O)c1c[nH]c2ccc(S(=O)(=O)N(C)c3ccccc3C)cc2c1=O	0%	0	53%	-25%	0	1%
C#CCOCCOCCOCCNc1nc(N2CCN(C(=O)CCCCCCCCCCNC(=O)[C@H](CO)n3cc(CCCSC)nn3)CC2)nc(N2CCN(C(=O)CCCCCCCCCCNC(=O)[C@H](CCCCN)n3cc(CCO)nn3)CC2)n1	-3%	-51*	?	?	-1	nt
COc1cc(-c2nc3ccccn3c2/N=C/c2cc(OC)c(O)cc2Cl)ccc1O	?	?	?	?	2	25µM*
COc1ccc(-c2[nH]c(-c3ccccc3)nc2SCC(=O)NCc2ccco2)cc1OC	-24%	-11	?	?	-7	40µM*
CC(=O)NN1C(=O)/C(=C\c2ccccc2)SC1=S	4%	-14	?	3%	-5	13%
CC(=O)OCC1=C(C(=O)O)N2C(=O)C(NC(=O)CCn3nc(C)c(Cl)c3C)C2SC1 (stereo not drawn)	-19%	1	3%	?	-9	-22%
O=C(O)C1Nc2c(C(=O)N3CCOCC3)cccc2C2C=CCC12 (stereo not drawn)	45µM*	-62*	11µM*	3.2µM*	-24	20µM*
CCOc1ccc(N=C2NC(=O)S/C2=C\c2ccc(OC)cc2)cc1	-8%	nt	?	-10%	1	10µM*
OCCCNC(=S)Nc1ccc2nccnc2c1	-8%	0	14µM*	1%	-14	50%
CC(C)c1ccc(/C=c2\sc3n(c2=O)C(N)=C(C#N)C(c2ccc(C(C)C)cc2)C=3C(N)=O)cc1 (stereo not drawn)	-17%	?	47%	5%	1	nt
CCOc1ccc(C(=O)Nc2cccc(NC(=O)c3ccco3)c2)cc1Cl	0%	nt	89µM*	-11%	5	-23%
CN1CCN(C2=C(Cl)C(=O)c3ccccc3C2=O)CC1	1%	-4	6.3µM*	3.5µM*	-55*	nt
O=C1/C(=C/c2ccc(Br)cc2)Oc2cc(O)ccc21	-3%	-24	39%	-24%	0	14µM*
O=C(Nc1ccc2nc(-c3cccs3)[nH]c2c1)c1cccs1	-11%	2	?	?	-3	3%
O=C(Nc1cccnc1)c1cccc(-c2cc3ccccc3oc2=O)c1	-7%	-1	40%	-12%	-3	?
O=[N+]([O-])c1ccc2nc(CNc3nc(N4CCOCC4)nc4c3ncn4-c3ccsc3)[nH]c2c1	nt	nt	nt	nt	-2	nt
Cc1cc2c(N)cccc2nn1	89µM*	?	5.6µM*	-11%	-16	22µM*
CC1(C)CCN2CCC(C)(C)c3c(O)ccc1c32	-20%	-54*	?	-6%	-11	0%
COc1ccc2[nH]cc(CCNc3cc(-c4ccoc4)ncn3)c2c1	-10%[60.1 µM]	nt	nt	nt	nt	nt
O=C1/C(=C/c2cccs2)SC(=S)N1NS(=O)(=O)c1ccccc1	-14%	-73*	-2%	0%	4	-4%
CCOc1ccccc1NC(=O)C1CCN(S(=O)(=O)Cc2ccccc2)CC1	-3%	nt	32%	-17%	-3	1%
O=C1NC(=O)/C(=C\c2ccc(Sc3ccc(Cl)cc3)o2)N1	-26%	?	?	?	-7	35µM*
SMILES	Pol kappa inh	PI5P4K alpha inh	Pol iota inh	POLH inh	PI4K2A inh	POLB inh
CCCc1ccc(O)c(N=Cc2cc(Br)cc(OCC)c2O)c1	-24%	-28	?	-11%	-6	20µM*
C#CCOCCOCCOCCNc1nc(N2CCN(C(=O)[C@H](CCCCN)n3cc([C@@H](N)C(C)CC)nn3)CC2)nc(N2CCN(C(=O)[C@H](CCCCN)n3cc([C@@H](N)C(C)CC)nn3)CC2)n1 (stereo partly drawn)	nt	nt	nt	nt	-2	nt
COc1cc(OC)c(N(C)C(=O)c2sc3nc4n(c(=O)c3c2C)CCCC4)cc1Cl	-19%	nt	20%	-15%	-4	89µM*
O=C(Nc1cc(Sc2ccccn2)cc([N+](=O)[O-])c1)c1ccc([N+](=O)[O-])cc1	-2%	-75*	0%	?	-4	3%
COc1ccccc1-c1c(C)nn2c(N3CCN(c4cccc(Cl)c4)CC3)cc(C)nc12	-8%[60.1 µM]	nt	-7%	-4%	-1	?
O=C(CSc1nn(-c2ccc(F)cc2)c(=S)s1)NC(=O)NCc1ccco1	-4%	nt	?	2%	-8	45µM*
CC(=C\c1ccccc1)/C=C1/SC(=S)N(CCCC(=O)O)C1=O	-26%	-18	25µM*	25µM*	-16	-15%
O=c1c2ccccc2sn1-c1ccccc1	-13%	-96*	?	-9%	-30	1%
COc1ccc(N(CC(C)C)S(=O)(=O)c2nnc(NC(=O)c3ccco3)s2)cc1	-18%	?	?	79µM*	-7	0%
CCc1ccc2[nH]c(=O)c(C3C(C#N)=C(N)Oc4c3ccc3cccnc43)cc2c1 (stereo not drawn)	-21%	-51*	45%	?	-3	19%
O=C(O)COc1ccccc1/C=N/Nc1ccc(S(=O)(=O)Nc2ccc(Cl)cc2)cc1[N+](=O)[O-]	?	-29	?	28µM*	-3	?
CC(=O)N1N=C(c2ccc(C)cc2)OC1c1ccc(Br)cc1 (stereo not drawn)	-15%	6	62%	-5%	-1	5%
CC(=O)C1=C(O)C(=O)N(Cc2ccccc2)C1c1ccco1 (stereo not drawn)	-21%	-3	?	45µM*	-1	?
Cc1noc(C)c1S(=O)(=O)NC(=O)C1(C)CCN1C(=O)CC(c1ccccc1)c1ccccc1 (stereo not drawn)	nt	-2	nt	nt	-5	nt
Oc1nc(Nc2ccc(Cl)cc2Cl)sc1/C=C1\C=Nc2ccccc21	-26%	-57*	?	14µM*	0	?
COC1=C(Br)C(=O)c2ncccc2C1=O	-11%	?	1.3µM*	3.2µM*	-55*	nt
O=S(=O)(CC1NCCc2ccccc21)NCc1ccccc1 (stereo not drawn)	nt	nt	nt	nt	2	nt
C[C@H]1COC(=O)O1	11%[60.1 µM]	nt	nt	nt	nt	nt
CS(=O)(=O)c1ccc(C(=O)OCC(=O)Nc2cc(C(F)(F)F)ccc2Cl)cc1[N+](=O)[O-]	-25%	nt	-13%	nt	nt	nt
CC1(C)CC(=O)C2=C(C1)NC(Nc1nc3ccccc3o1)=NC2c1ccccn1 (stereo not drawn)	-11%	1	53%	-21%	1	27%
Cc1ccc2c(Sc3ccc(Cl)cc3)c(C(=O)NCCC(C)C)[nH]c2c1	-2%	nt	11%	-16%	0	15%
CC[C@]12c3[nH]c4ccc(Cl)cc4c3CCN1C(=O)[C@@H](CC(=O)NCCCn1ccnc1)C[C@@H]2C(=O)N1CCN(C(=O)C2CC2)CC1	14%	3	89µM*	-6%	-3	nt
COc1cc(OC)c(N(C)C(=O)Nc2cn(CC(C)C)c(=O)c3ccccc23)cc1Cl	-7%	nt	58%	-3%	-16	68%
COc1cc2c(cc1OC)/C(=C/c1ccc(N(C)C)cc1)C=C2	-14%	nt	5%	nt	nt	nt
